This is part of a sample that, as a whole, favours compounds with a hit. Of some 79,000 tested, about 15% had one in any assay. No stated cut-off is given here; in the data, active means growth inhibition above about 70%; inactive means the rest.
How the values were obtained:
[1] = NCI Yeast Anticancer Drug Screen. Data for the rad50 strain (AID 155);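 further: 0% = growth of vehicle-only cultures of the same strain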; conditions: S. cerevisiae rad50 strain growth inhibition; at 50.0 µM; stronger effect = higher value
In short: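 Cells are treated with compound, grown, and their growth is then scored against vehicle-only cultures of the same repair-deficient yeast strain.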

[2] = NCI Yeast Anticancer Drug Screen. Data for the mec2-1 strain (AID 157); conditions: S. cerevisiae mec2-1 strain, at 50.0 µM, stronger effect = higher value
In short: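 Yeast mec2-1 mutant treated with compound. Readout: growth inhibition vs vehicle controls.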

[3] = NCI Yeast Anticancer Drug Screen. Data for the sgs1 mgt1 strain (AID 161);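 further: 0% = growth of cultures given vehicle only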; conditions: S. cerevisiae sgs1 mgt1 strain, at 50.0 µM, stronger effect = higher value
In short: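 Mutant yeast exposed to compound; growth scored against vehicle-only wells.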

[4] = NCI Yeast Anticancer Drug Screen. Data for the cln2 rad14 strain (AID 165);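 further: 0% = growth equal to vehicle treated cultures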; conditions: S. cerevisiae cln2 rad14 strain, at 50.0 µM, stronger effect = higher value
In short: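 cln2 rad14 yeast strain; compound exposure; growth inhibition read vs vehicle controls.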

[5] = NCI Yeast Anticancer Drug Screen. Data for the bub3 strain (AID 167); conditions: S. cerevisiae bub3 mutant strain, at 50.0 µM, stronger effect = higher value
In short: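 Part of a panel of yeast mutants defective in DNA damage repair or cell cycle regulation. Each strain is grown with compound, and inhibition is calculated relative to solvent-treated cultures.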

[6] = NCI Yeast Anticancer Drug Screen. Data for the mlh1 rad18 strain (AID 175); conditions: S. cerevisiae mlh1 rad18 strain growth inhibition; at 50.0 µM; stronger effect = higher value
In short: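 Yeast w/ defined DNA-repair lesions; compound exposure; growth vs vehicle controls → % inhibition.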

Measured: growth inhibition

CCC(=O)C(C)C(=O)CCC(=O)Nc1cc(Cl)ccc1Cl (stereo unspecified)
inactive: [1] 21.4% | [2] 18.5% | [3] 18.6% | [4] 20.2% | [5] 18.1% | [6] 19.6%

CC(=O)Oc1ccc(/C=C/c2ccccn2)cc1
inactive: [1] 6.6% | [2] -1.75% | [3] -1.5% | [4] -55.1% | [5] 3.75% | [6] 15.3%

COC(=O)c1cc([O-])c2sc(C)c(C)[n+]2n1
inactive: [1] 4.25% | [2] 19.6% | [3] 25.7% | [4] 35.6% | [5] -4.05% | [6] 2.55%

COC(=O)c1cc(=O)c2ccc(Cl)cc2[nH]1
inactive: [1] -8.05% | [2] 4.05% | [3] -10.9% | [4] -14.6% | [5] -18.3% | [6] -25.3%

O=CC(O)CO (stereo unspecified)
inactive: [1] 10.4% | [2] 9.5% | [3] 11.9% | [4] 3.95% | [5] 8.65% | [6] -5.2%

CC(=O)OCC1CC=CCC1C (stereo unspecified)
inactive: [1] 5.35% | [2] -15.7% | [3] -10.2% | [4] 1.75% | [5] 2.75% | [6] 1.5%

NCC(=O)NCCC(=O)O
inactive: [1] 3.15% | [2] -6.7% | [3] 1.75% | [4] 4.6% | [5] -24.6% | [6] -4.6%

Nc1nc(/C=C(/O)c2ccccc2)c2ncn(C3OC(CO)C(O)C3O)c2n1 (stereo unspecified)
inactive: [1] 25.3% | [2] -6.25% | [3] 13.4% | [4] -4.7% | [5] 11.2% | [6] -17.8%

Cn1c2ccccc2c2nnc(N/N=C/c3cccnc3)nc21
inactive: [1] -39.1% | [2] -36.5% | [3] -17.4% | [4] -44.6% | [5] -5.05% | [6] -5.7%

COc1ccc(OC)c(NC(=O)CCCC(=O)C(C#N)c2ccccc2C)c1 (stereo unspecified)
inactive: [1] 13.1% | [2] -4.9% | [3] -3.15% | [4] 11.2% | [5] 0.2% | [6] 2.05%

CCOC(=O)CC(=O)CC
inactive: [1] 8.5% | [2] -16.6% | [3] -18.8% | [4] 7.55% | [5] -6.45% | [6] 3.25%

Cc1cn(C2CC(N=[N+]=[N-])C(CO)O2)c(=O)[nH]c1=O (stereo unspecified)
inactive: [1] -0.7% | [2] -0.4% | [3] -39.5% | [4] 14.1% | [5] 0.05% | [6] -15.6%

S=C(Nc1cccc2ccccc12)N1CCCCC1
inactive: [1] 51.7% | [2] 39% | [3] 50.7% | [4] 18.1% | [5] 61% | [6] 35.7%

CC(C)=CCc1ccc2c(c1)CCCN2C
inactive: [1] -44.4% | [2] -22.1% | [3] -17.4% | [4] -47% | [5] 20.9% | [6] 1.15%

Cc1cccnc1NCc1ccccn1
inactive: [1] 3.1% | [2] -0.9% | [3] 15.1% | [4] 4.35% | [5] 1.75% | [6] 3.35%

Cc1cn(C2CC(O)C(CO)C2C)c(=O)[nH]c1=O (stereo unspecified)
inactive: [1] -7.45% | [2] -11.8% | [3] -17.2% | [4] 5.4% | [5] -11.8% | [6] -24.9%

C1CCC(c2nn[nH]n2)CC1
inactive: [1] 2.3% | [2] -7.05% | [3] 3.25% | [4] 11.7% | [5] 8.05% | [6] 1%

O=C(NCCc1ccccc1)[C@H]1CCCC[C@@H]1CCO
inactive: [1] 19.4% | [2] 0.85% | [3] -31.9% | [4] 0.4% | [5] -39.8% | [6] -28.6%

CC([O-])=C1C(=O)c2ccccc2C1=O.CC([O-])=C1C(=O)c2ccccc2C1=O.CC[O-].CC[O-].[Ti+4]
inactive: [1] 19.4% | [2] 27.6% | [3] 55.4% | [4] 29% | [5] 37.8% | [6] 36.5%

COC1CC(OC2CCC3(C)C(=CCC4C3C(OC(C)=O)C(OC(=O)CC(C)C)C3(C)C(C(C)=O)CCC43O)C2)OC(C)C1OC1CC(OC)C(OC2CC(OC)C(OC3OC(C)C(OC4OC(CO)C(O)C(O)C4O)C(OC)C3O)C(C)O2)C(C)O1 (stereo unspecified)
inactive: [1] 2.4% | [2] 5.2% | [3] 16.4% | [4] 21.6% | [5] -7.45% | [6] -38.4%

COC1OC(CCl)C(Cl)C(OC)C1OC (stereo unspecified)
inactive: [1] -9.1% | [2] -1.1% | [3] 5.6% | [4] -1.5% | [5] -2.5% | [6] 14.4%

From PubChem BioAssay (NCI)
